Bioassay records from PubChem BioAssay.
HBB splicing – hemoglobin beta splicing modulation; 65,000 tested, 0.06% active; HBB splicing reporter cell assay, activation; EGFP reporter with mutant IVS2-654 intron; response scale: normalised to 500 nM splice-correcting PNA; Potency, µM (top dose mostly 46.1 µM), hits mostly activators; AID 925
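Compounds were applied for 2 days to HeLa EGFP-654 cells, 500/well in Optimem with 2% FCS. The reporter's EGFP is disrupted by mis-splicing of beta-globin intron IVS2-654. Readout: summed well GFP fluorescence from 488 nm laser scanning; reference was 500 nM antisense […] 654 PNA.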
ERK AVP block – vasopressin-driven ERK pathway inhibition | 72,000 tested, 0.99% active | HEK293-V1b, vasopressin-stimulated pERK AlphaScreen | Potency, µM (top dose mostly 57.5 µM), most hits filed as inhibitors; note: nearly all actives have a fitted effect of over 55% in size
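HEK293 cells stably expressing V1b receptor, preincubated 30 min at 37 °C with compound, then stimulated 5 min with 25 nM vasopressin. Phospho-ERK by AlphaScreen SureFire after 5 h RT; normalized to DMSO and vasopressin; AC50 by Hill fit.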
IkB sig inh – suppresses IkB signaling in ABC-DLBCL reporter cells; 110,000 tested, 0.04% active; Potency, µM (doses to about 57.1 µM); ABC-DLBCL IkBa-CBG/CBR dual luciferase ratio, 4 h; response scale: scaled: untreated 0%, proteasome inhibitor 100%; active = well fitted curve in the direction sought with a large enough effect in the signal ratio, not every such curve was filed as active; inconclusive = small, poorly fitted or top-dose-only effect, or a change in a side signal; the % refers to the signal ratio;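 note: the direction sought is a rising ratio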
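In this assay, an IκBα–CBG68 fusion accumulates when IKK-driven degradation is blocked; native CBR normalizes for cell number. OCI-Ly3 cells were treated 4 h with compound and doxycycline, then green and red light read after Chroma-Glo addition.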
Epigenetic mod – epigenetic modulators derepressing GFP locus in mouse cells. mouse C127i GFP locus derepression, cytometry, 30 h. Potency, µM (top dose mostly 46.1 µM). 68,000 tested, 0.09% active. AID 597
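Locus derepression in mouse mammary C127i cells whose integrated CMV-GFP reporter is normally silent; GFP expression after 30 h compound treatment was quantified by counting fluorescent cells.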
CRE-bla Fsk – CRE-bla signaling modulation under forskolin stimulation | AID 662 | CHO CRE-bla reporter (cAMP response element driving beta-lactamase), forskolin EC10, beta-lactamase ratio | Potency, µM (top dose mostly 38.2 µM), actives largely listed as activators | 71,000 tested, 2.5% active; active = well fitted activation curve with a large enough effect in the signal ratio, with a control signal flat, not every such curve was filed as active; inconclusive = small, poorly fitted or top-dose-only effect, or effect the other way, or a change in a side signal; the % refers to the signal ratio
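qHTS titration format; CRE-bla CHO reporter; stimulus EC10 NKH 477, a water-soluble forskolin. Read: CCF4 460/530 nm ratio. Potency expressed as AC50 for activators or inhibitors.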
Numbers stand for hits; n = inactive; u = inconclusive; x = no result shown; ! = repeats disagree; [ ] = remark or other dose. The entries come from a sample that favours hits as a whole. Unless noted, calls come from the whole dose curve; as a rule, active = well fitted curve in the direction sought with a large enough effect; inconclusive = small, poorly fitted or top-dose-only effect, or another doubt; inactive = no such curve, though single readings can be large; an effect the other way counts as inactive or inconclusive.

SMILES | HBB splicing | ERK AVP block | IkB sig inh | Epigenetic mod | CRE-bla Fsk
COc1c2occc2cc2ccc(=O)oc12 | n | u | n | n | 16µM!
O=c1c(-c2ccc(F)cc2)nc2cnc(N3CCOCC3)nc2n1Cc1cccs1 | n | n | n[11.4 µM] | n[9.22 µM] | u
COc1ccc(-c2ccc(=O)n(Cc3cc(=O)n4ccccc4n3)n2)cc1 | n | n | n | n | 10µM
COc1ccc(Cl)cc1C(=O)Nc1ccccc1N1CCN(C(=O)C(C)C)CC1 | n | n | u | n | 13µM
O=c1c(-c2cc(F)cc(F)c2)nc2cnc(N3CCOCC3)nc2n1Cc1cccs1 | n | n | n[11.4 µM] | n[9.22 µM] | 0.63µM
C=CCNc1ncnc2c1[nH]c1ccc(C)cc12 | n | 32µM | n | n | n
COc1ccc(C(=O)Oc2c(CN3CCOCC3)cc(Cl)c3cccnc23)cc1 | n | n | n | 7.9µM | n
CCc1nc(N)c(C#N)c(-c2cccn2C)c1C | n | u | n | n | 12.6µM
COc1cccc(Nc2ncc3nc(C)c(=O)n(CCc4ccccc4)c3n2)c1 | n | n | n[11.4 µM] | n[9.22 µM] | 5µM
COCCn1c(CNC(=O)c2ccc(C)cc2)nc2cccnc21 | x | x | n | x | x
CNS(=O)(=O)c1ccc(OC)c(-c2nnc3c4ccccc4c(C)nn23)c1 | x | x | n | x | x
COc1ccccc1C(=O)NCc1ccncc1 | n | n | n | n | n
Cc1ccc(NC(=O)Cn2c(=O)cc(-c3ccccc3)c3c(C)nn(C)c32)c(Cl)c1 | x | x | n | x | x
CCOC(=O)COc1cccc2c(=O)n(CC(=O)NCc3ccc4c(c3)OCO4)ccc12 | n | x | n | x | 13µM
COc1ccc(Cn2c3nc4ccccc4nc3c3c(=O)n(Cc4ccco4)cnc32)cc1 | n | n | n | n | 13µM
Cc1csc(NC(=O)CCCSc2nc3ccccc3s2)n1 | n | 15.8µM | u | n | u
CC(=O)OC[C@@H]1O[C@@H](O/N=C2/C[C@@H](O)[C@@H](O)[C@@H]3[C@@H]4C(=O)N(C5CCCCC5)C(=O)[C@H]4CC[C@H]23)[C@H](OC(C)=O)[C@H](OC(C)=O)[C@@H]1OC(C)=O | n[9.22 µM] | n[11.5 µM] | x | x | x
O=C(c1ccc(F)cc1)c1cn[nH]c1-c1ccccc1O | n | n | n | n | n
COc1ccc(CCNc2oc(Cc3ccccc3)nc2C#N)cc1OC | n[1.84 µM] | u | u | n | 10µM
N#Cc1cccc(-c2nc(Nc3ccncc3)c3ccccc3n2)c1 | n | n | n[11.4 µM] | n[9.22 µM] | u
O=C(Nc1cc(=O)c2ccccc2o1)N1CCOCC1 | n[9.22 µM] | n | n | n | u
Clc1ccc(OCc2nnc(SCc3nc4ccccc4[nH]3)n2Cc2ccco2)cc1 | n | 20µM | u | n | n
O=C(NC1CCCCC1)c1cc2nc3c(c(C(F)(F)F)n2n1)CCCC3 | n | n | n | n | 13µM
N#Cc1ccccc1Cn1c(=O)n(Cc2ccc(C(=O)NC3CCN(Cc4ccccc4)CC3)cc2)c(=O)c2ccccc21 | x | x | n | x | x
Cc1cc(C)c2cc(CN(CCN3CCCC3)C(=O)Nc3ccc(F)cc3)c(=O)[nH]c2c1 | n | n | n | n | n
SMILES | HBB splicing | ERK AVP block | IkB sig inh | Epigenetic mod | CRE-bla Fsk
COc1ccccc1-c1ccc2ncnc(NCCN3CCOCC3)c2c1 | n | n | n[11.4 µM] | n[9.22 µM] | u
O=C(CSc1ncnc2sc3c(c12)CCCC3)c1ccco1 | n | n | n | n | u
CC(=O)Nc1nnc(SCc2cc(=O)c3cccc(Cl)c3[nH]2)s1 | x | x | n | x | x
Cc1ccnc(Nc2nc(-c3c(C)nc4sccn34)cs2)c1 | x | 25µM | u | n | u
COc1ccc(-c2nnc3ccc(SC(C(C)=O)C(C)=O)nn23)cc1OC | n | n | n | n | 6.3µM
CCOC(=O)c1sc(NC(=O)c2ccc3ncsc3c2)nc1C | n | x | n | x | 13µM
COc1ccc(S(=O)(=O)NCc2ccco2)cc1-c1nnc2c3ccccc3c(C)nn12 | n | u | n | n | 5µM
CCOC(=O)COc1cccc2c(=O)n(CC(=O)N3CCc4ccccc43)ccc12 | n | x | n | x | n
CCCCNc1cc(C)oc(=O)c1C(C)=O | n | n | n | n | u
COc1ccc(C(=O)COC(=O)c2ccc(OC)c(OC)c2)cc1OC | n | n | n | n | u
Cc1ccc(-n2ncc(C(=O)NCCc3ccsc3)c2C2CCN(C(=O)OC(C)(C)C)CC2)cc1C | x | x | n | x | x
COc1ccc(-c2nc3cnc(Nc4cccc(OC)c4)nc3n(Cc3cccs3)c2=O)cc1 | n | n | n[11.4 µM] | n[9.22 µM] | u
CCOC(=O)C1=C(N)OC2=C(C(=O)CC(C)(C)C2)C1c1ccco1 (configuration not stated) | n | n | n | n | n
CSc1ncc(Cl)c(C(=O)Nc2c(C(=O)c3ccc(C)c(F)c3)oc3ccccc23)n1 | x | x | n | x | x
CCOc1ccc(C(=O)NCCS(=O)(=O)N2CCN(c3cccc(Cl)c3)CC2)cc1 | x | x | n | x | x
CCN(CC)C(=O)Cn1c(=O)n(-c2ccc(C)c(C)c2)c(=O)c2c3c(sc21)CCCCC3 | x | x | n | x | x
N#Cc1cccc(-c2nc(NCc3ccccc3)c3ccccc3n2)c1 | n | 20µM | n[11.4 µM] | n[9.22 µM] | u
O=C(c1cc2n(n1)C(C(F)(F)F)CC(c1ccco1)N2)N1CCc2ccccc2C1 (configuration not stated) | n | 25µM | u | n | u
COc1ccc(-c2nc(C#N)c(NCc3ccc(C)cc3)o2)cc1OC | n | u | n | n | 5.01µM
CCCCCCNc1c(C(=O)OCC)c(=O)[nH]c2ccccc12 | n | n | n | n | 4µM
COCCCn1c(-c2ccco2)nc2ccccc2c1=O | n | n | n | n | u
Cc1cccc(-n2cnc3c(c2=O)c2nc4ccccc4nc2n3Cc2ccco2)c1 | n | n | n | n | u
Cc1nn(C)cc1CN(C)C(=O)c1cc2nc(-c3ccco3)cc(C(F)(F)F)n2n1 | n | n | n | n | 12.6µM
CCOC(=O)c1cnn(-c2ccc(C(=O)Nc3cccc(C(C)=O)c3)cc2)c1N | x | x | n | x | x
CCCCOCCCn1c(-c2ccco2)nc2nc3ccccc3nc21 | u | n | u | n | 13µM
SMILES | HBB splicing | ERK AVP block | IkB sig inh | Epigenetic mod | CRE-bla Fsk
COc1cc(C(=O)N2CCN(c3cc(Cl)ccc3Cl)CC2)cc(OC)c1OC | n | x | u | x | 2.5µM
CCCC(=O)c1c(NC(C)C)cc(C)oc1=O | n | n | n | n | 12.6µM
O=C1OC(=O)[C@@H]2[C@@H]1[C@@H]1CC[C@H]2O1 | n | n | u | n[9.22 µM] | 3.2µM!
COc1ccccc1-c1ccc2ncnc(Nc3ccccc3)c2c1 | n | n | n[11.4 µM] | n[9.22 µM] | u
CCOC(=O)c1c(NC(=O)COc2cccc(C)c2C)sc2c1CCC(CC)C2 (configuration not stated) | x | x | n | x | x
Cc1ccc(C(=O)Nc2ccccc2N2CCN(C(=O)C(C)C)CC2)cc1 | n | n | n | n | n
Cc1cccc(C)c1NC(=O)Cn1nc(C)c2sc3ccccc3c2c1=O | x | x | n | x | x
Cc1ccccc1C(=O)NCc1ccncc1 | x | 25µM | n | n | n
CC(C)CO/N=C1/[C@H]2O[C@@H]2[C@@H](O)[C@H]2[C@H]1CCn1c(=O)n(-c3ccccc3)c(=O)n12 | n[9.22 µM] | n[11.5 µM] | x | x | x
CCC(Sc1ccc2nnc(-c3ccc(OC)c(OC)c3)n2n1)C(=O)O (configuration not stated) | n | n | n | n | n
